In PubChem BioAssay (NCATS):
Inconclusive results are not listed. A call without a number means that no potency is given here. Values without a mark were called inactive. The source made the active and inactive calls. Calls come from the whole dose curve; as a rule, active = well fitted cell-killing curve with a large enough effect; inconclusive = small, poorly fitted or top-dose-only effect, or effect the other way; inactive = flat fitted curve, though single readings scatter. *1 amine or outer side, *2 acyl side, *3 side chain or, on linkers, in order; H or OH if unused. Where a SMILES comes first, the peptide text is derived from it. [ ]: non-standard residue; d: D form. The star is where a group is joined. X13 = O=C(C(CC(O)CO)O[*:1])[*:2]; NMeV = CN[CH](C(=O)O)C(C)C; βNA = c1ccc2cc(N*)ccc2c1; Cbz = O=C(OCc1ccccc1)*; NMeA = CN[CH](C)C(=O)O; βAla = NCCC(=O)O

tested on: OV90; test: Primary qHTS to identify gynecologic anti-cancer compounds using libraries of approved drugs and bioactive compounds (AID 1345084); conditions: Gynecologic cancer cell panel viability, ATPlite luminescence, 48 h; series mostly up to 57.5 µM; note: nearly all actives have a fitted effect of over 55% in size
Procedure, shortened: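 Cell viability after 48 h drug treatment, ATPlite luminescence readout; five doses.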

Compound | Potency | activity change, negative = cytotoxicity
NC(N)=NCCC[C@H](NC(=O)c1sccc1NS(=O)(=O)c1cccc2nsnc12)C(=O)O | inactive | 
Nc1ccc(-n2nc(C(F)(F)F)cc2C(F)(F)F)cc1 | inactive | 
C[C@H](O)C(O)(C(=O)OCc1ccccc1NC(=O)CCC(N)C(=O)O)[C@H](C)O (stereo partly specified) | inactive | 
CC[C@H](NC(=O)c1c(O)c(-c2ccccc2)nc2ccccc12)c1ccccc1 | inactive | 
CC/C=C/C(O)C(O)C1=C(C)C(=O)C2(O1)C(=O)NC(OC)(C(=O)c1ccccc1)C2O (stereo unspecified) | inactive | 
Fc1cccc(CN(C2=NCCN2)c2c(Cl)cccc2Cl)c1 | inactive | 
O=C(O)CCc1cccc(O)c1O[C@@H]1O[C@H](CO)[C@@H](O)[C@H](O)[C@H]1O | inactive | 
CCC(C)/C=C(C)/C=C/C1=CC2=CC(=O)C(C)(O)C(OC(C)=O)C2CO1 (stereo unspecified) | inactive | 
CC1CC(O)/C=C/C(O)/C=C\C(=O)O1 (stereo unspecified) | inactive | 
CC(C)CC(NC(=O)OCc1ccccc1)C(=O)NC(CC(C)C)C(=O)NC(CCC(=O)O)C(=O)Nc1ccc2ccccc2c1 (stereo not drawn) (Cbz-Leu-Leu-Glu-βNA; configuration not given here) | inactive | 
COCc1c(O)c(C(=O)O)c(C)c2c1OC(=O)c1c(C)cc(O)c(CO)c1O2 | inactive | 
C=C(C(=O)O)C1CC(O)C2(C)CCCC(C)(O)C2C1 (stereo unspecified) | inactive | 
C=C[C@H]1[C@H](O[C@@H]2O[C@H](CO)[C@@H](O)[C@H](OC(=O)/C=C/c3ccc(O)c(OC)c3)[C@H]2O)OC=C2C(=O)OCC[C@]21O | inactive | 
COC(=O)C1(O)C(OC(C)=O)CCC2C3(CC(c4ccoc4)OC3=O)C(C)=CCC21C(=O)OC (stereo unspecified) | inactive | 
O=C(Nc1cc(-c2ccccc2)nn1-c1ccccc1F)c1ccc([N+](=O)[O-])cc1 | inactive | 
Cc1sc(C)c(C(=O)NC2(c3ccc(C(=O)O)cc3)CC2)c1Cc1ccc(C(F)(F)F)cc1 | inactive | 

Compound | Potency | activity change, negative = cytotoxicity
COc1cc([C@@H](O[C@@H]2O[C@H](CO)[C@@H](O)[C@H](O)[C@H]2O)[C@@H]2CO[C@H](c3ccc(O)c(OC)c3)[C@H]2CO)ccc1O | inactive | 
CC(C)NC(=O)c1ccc(C#Cc2ccncc2)cn1 | inactive | 
O=C(O)CC/C=C\C[C@H]1CO[C@@H](c2ccccc2Cl)O[C@H]1c1ccccc1O | inactive | 
CC(C)=CCc1cc(O[C@@H]2O[C@H](CO[C@@H]3OC[C@](O)(CO)[C@H]3O)[C@@H](O)[C@H](O)[C@H]2O)ccc1O | inactive | 
CC1(C)[C@@H]2CC=C(CO[C@@H]3O[C@H](CO[C@@H]4OC[C@H](O)[C@H](O)[C@H]4O)[C@@H](O)[C@H](O)[C@H]3O)[C@H]1C2 | inactive | 
COc1ccc(C2C(C(=O)O)C(C(=O)O)C2c2ccc(OC)cc2O[C@@H]2O[C@H](CO)[C@@H](O)[C@H](O)[C@H]2O)c(O[C@@H]2O[C@H](CO)[C@@H](O)[C@H](O)[C@H]2O)c1 (stereo partly specified) | inactive | 
C=C(C)C1CCC2(C(=O)OC3OC(COC4OC(CO)C(O)C(O)C4O)C(OC4OC(C)C(O)C(O)C4O)C(O)C3O)CCC3(C(=O)O)C(CCC4C5(C)CCC(=O)C(C)(C)C5CCC43C)C12 (stereo unspecified) |  | -0.071% [at 11.6 µM]
CC1=C(CC/C(C)=C/C(=O)O)[C@@]2(C)CCCC(C)(C)C2CC1=O (stereo partly specified) | inactive | 
C[C@]12CCC[C@](C)(C(=O)O)C1[C@@H](O)[C@@H](O)C13CC(CCC12)C(CO)(O[C@@H]1O[C@H](CO)[C@@H](O)[C@H](O)[C@H]1O)C3 (stereo partly specified) | inactive | 
COc1cc(O)cc(C)c1C(=O)O[C@H]1[C@@H](O)[C@@H](n2ccc(=O)[nH]c2=O)O[C@@H]1CO | inactive | 
C=C1C(=O)O[C@@H]2C[C@]3(C)[C@@H](CCC(C)=O)[C@@H]3C[C@H]12 | inactive | 
C=C1CC[C@@]2(OC1)O[C@H]1CC3[C@@H]4CC=C5C[C@@H](O)C[C@@H](O[C@@H]6OC[C@H](O)[C@H](O)[C@H]6O[C@@H]6O[C@@H](C)[C@H](O)[C@@H](O)[C@H]6O)[C@]5(C)C4CC[C@]3(C)[C@H]1[C@@H]2C (stereo partly specified) | inactive | 
C/C=C(\C)C(=O)OCC1OC(OCC2OC(OC3(CO)OC(CO)C(O)C3O)C(O)C(O)C2O)C(O)C(O)C1O (stereo unspecified) | inactive | 
COC(=O)C1=CO[C@@H](O[C@@H]2O[C@H](CO)[C@@H](O)[C@H](O)[C@H]2O)/C(=C\CO)[C@@H]1CC(=O)OCCc1ccc(O)cc1 | inactive | 
CCC(C)C1NC(=O)C2CCCN2C(=O)C(CC(O)CO)OC(=O)CCNC(=O)C(C)N(C)C(=O)C(C(C)C)N(C)C1=O (stereo unspecified) (cyclo([X13]PI[NMeV][NMeA][βAla]); configuration not given here) | inactive | 
